The values that follow come from PubChem BioAssay AID485317 (Broad Institute, 2010).

In all, about 290,000 compounds went through this assay and about 11,000 (3.8%) were called active. Only a selection was taken, and actives are over-represented in it overall. A number with no mark means an inactive call.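 How the source made its calls: active means mean replicate inhibition above about 79%, with every replicate also reaching it (limit read from the data); inconclusive means only one of the two criteria met; inactive means mean below limit and not every replicate reaching it.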

The target in this assay is FAD-linked sulfhydryl oxidase ALR (Homo sapiens) (UniProt P55789). As to the kind of experiment: inhibitors of human ALR sulfhydryl oxidase, primary screen, biochemical, H2O2 detection, HRP-luminol luminescence, single point (AID 485317). The note with it: purified ALR, DTT oxidation, active compounds read high, concentration not given here.
Sequence of FAD-linked sulfhydryl oxidase ALR (Homo sapiens) (P55789 whole entry, looked up): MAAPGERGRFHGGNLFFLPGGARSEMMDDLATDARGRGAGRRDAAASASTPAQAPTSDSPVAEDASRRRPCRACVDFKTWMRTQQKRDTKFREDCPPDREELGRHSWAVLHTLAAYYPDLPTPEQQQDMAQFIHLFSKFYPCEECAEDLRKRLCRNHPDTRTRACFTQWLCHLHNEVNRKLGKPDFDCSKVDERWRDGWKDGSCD
A word on the inhibition: it is the change of the read-out against control, counted positive when it falls. Regarding `C=CCNC(=O)C1CC2c3ccccc3C1c1ccccc12` (stereo not given), the inhibition is -7.82%.
As for `O=C(NNc1cc(Cl)cc(Cl)c1)c1c(F)cccc1Cl`, the figure is 3.41%; as for `Oc1ccc2nc(Cc3ccccc3)[nH]c2c1`, 98.6% (active).
As for `Cc1cc(SCc2c(F)cccc2Cl)nc(=O)[nH]1`, the figure is 35.2%; as for `Cc1ccc2nc(SCC(=O)N3CC(C)OC(C)C3)nc(=O)n2c1` (stereo not given), -0.878%.
The value for `Cc1ccc(C(=O)NCC(=O)NC2CC2)cc1` was 0.292%; that for `CC1CCCCC12NC(=O)N(CC(=O)OCC(=O)NCc1ccc(F)cc1)C2=O` (stereo not given) was -8.04%; that for `O=C1C=C(c2cc(C(F)(F)F)cc(C(F)(F)F)c2)C[C@@H](c2ccc3c(c2)OCO3)C1` was -3.13%.
`CC(=O)Nc1ccc(NC(=O)CSCc2cnn(-c3ccccc3)c2-n2cccc2)cc1`: the inhibition is 98.3% (active).
The value for `CC(C)N(C(=O)CN1CCN(S(=O)(=O)c2ccc(Br)s2)CC1)C(C)C` was -3.29%.
As for `CN1C(=O)[C@H]2[C@@H](/C=C/c3ccccc3)N3C(=O)CN(Cc4ccc(-c5ccccc5)cc4)C(=O)[C@@]3(C)[C@H]2C1=O`, the figure is 3.57%; as for `Clc1ccc(-c2csc(-c3ccncc3)n2)cc1`, -4.48%; as for `Cc1[nH]c2ccccc2c1C(=O)CSCC(=O)O`, 98.3% (active).
Turning to `O=C(NCCc1ccco1)c1ccc(OCc2cn3ccccc3n2)cc1`, the inhibition is -0.605%.
As for `COc1ccccc1C(=O)COC(=O)CSCC(=O)Nc1cc(C)on1`, the figure is 1.76%.
As for `Nc1nnc(SCC(=O)Nc2ccc3nc(SCC(=O)Nc4ccccc4)sc3c2)s1`, the figure is -42%; as for `CCOC(=O)c1c(NC(=O)CSc2nnc(C)c(=O)[nH]2)sc2c1CCC2`, 90% (active); as for `CCCc1nc2c(c(=O)c3ccccc3n2C)c(=O)n1-c1cc(C)cc(C)c1`, 9.11%.
The value for `COc1ccc(C(=O)NCC(c2ccco2)N2CCc3ccccc32)cc1OC` (stereo not given) was 72.4%.
Regarding `S=C(NCC1CCCO1)N1CCN(c2ccc(Cl)c(Cl)c2)CC1` (stereo not given), the inhibition is 0.527%.
The value for `O=C(CNC(=O)Cc1ccccc1)N=Nc1c(O)[nH]c2ccc(Br)cc12` was 10.6%; that for `O=C(CN1CCN(c2ccccn2)CC1)Nc1ccc(Br)cc1` was -8.03%; that for `CCCNC(=O)c1onc(CSc2ccc(F)cc2)c1C(=O)NC(C)C` was 3.87%.
As for `Cc1ccc(CNC(=O)c2ccc(CS(=O)Cc3cccc(Cl)c3)o2)cc1` (stereo not given), the figure is 92.3% (active); as for `COc1ccc(-c2onc3ccc(C(C)=O)cc23)cc1`, -6.5%.
The value for `COc1ccccc1C(=O)NCCC(=O)NN1C(=O)NC2(CCCCC2)C1=O` was -0.581%; that for `C=CC[C@@H](CC(=O)NCCO)C(=O)N[C@H](C)COC(=O)[C@@H](CC=C)CC(=O)OC(C)(C)C` was 4.16%.
In the case of `CCOC(=O)c1cnc2nc(SCc3ccccc3Cl)[nH]n2c1=O`, the inhibition was 32.6%.
The value for `O=C(c1ccco1)N1CCN=C1SCc1cccc(Cl)c1` was 96.8% (active); that for `CSc1ccc(/C=C2\NC(=O)NC2=O)cc1` was 4.58%.
As for `CCN(CC)CCCNC(=O)CCc1ccccc1`, the figure is -4.98%.
As for `CCCc1ccc(C(=O)COC(=O)CN2C(=O)NC3(CCCCC3C)C2=O)cc1` (stereo not given), the figure is -2.13%; as for `Cc1nnc(NC(=O)CSc2nc(C3CCCCC3)nc3ccccc23)s1`, -39.6%.
For `O=C(COC(=O)c1ccc2ncsc2c1)Nc1ccc(Cl)cc1`, the inhibition is 16%.
The value for `O=C(O)Cc1ccc(NC(=O)Nc2cccc3ccccc23)cc1` was -53.7%; that for `CCN1CCN(Cc2nc3c(c(=O)n(C)c(=O)n3C)n2CC(=O)c2ccccc2)CC1` was 98.2% (active).
As to `COC(=O)CN1C(=O)C(O)=C(C(C)=O)C1c1ccc([N+](=O)[O-])cc1` (stereo not given), the inhibition was -8.67%.
In the case of `Cc1cc(-c2n[nH]c(=S)n2/N=C/c2ccco2)n[nH]1`, the inhibition was -0.903%.
The value for `COc1ccc(CNC(=O)COC(=O)CCS(=O)(=O)c2ccc(C)cc2)cc1OC` was 2.97%.
In the case of `COCCNC(=O)COc1ccc(C)c(C)c1`, the inhibition is 11.4%.
The value for `CN(C)CCCN(C(=O)c1ccc(S(=O)(=O)N2CCCCCC2)cc1)c1nc2cc3c(cc2s1)OCCO3` was -4.06%; that for `COc1ccc(CNc2nc(NCc3ccc(OC)cc3)c3ncn(C4CCCC4)c3n2)cc1` was 2.44%; that for `CN1CCC(N(C)S(=O)(=O)c2ccc(NC(=O)c3cccc(C#N)c3)cc2)CC1` was -3.41%.
Turning to `O=C(/C=C/c1ccccc1)Oc1coc(CSc2ncccn2)cc1=O`, the inhibition is 97.4% (active).
As for `Cc1ccc(C(c2sc3nc(C)nn3c2O)N2CCN(c3ccc(F)cc3)CC2)cc1` (stereo not given), the figure is 2.24%; as for `Cc1ccc(S(=O)(=O)NC2CCCCCC2)cc1`, -3.36%; as for `O=C(COc1ccccc1Cl)N1N=C(c2cccs2)CC1c1ccco1` (stereo not given), 12.6%.
The value for `O=C(Cn1nc(Cc2cccnc2)c2ccccc2c1=O)NCC1CCCO1` (stereo not given) was 98% (active).
As for `CC(C)(C)N1CC(c2nc3ccccc3n2Cc2ccc(F)cc2)CC1=O` (stereo not given), the figure is -2.5%; as for `CN(CC(=O)Nc1ccc(Cl)cc1)C(=O)c1ccc(COc2ccccc2)cc1`, -2.8%; as for `Cc1ccc(NS(=O)(=O)c2ccc(C(C)C)cc2)cc1S(=O)(=O)N1CCOCC1`, 4.5%.
Consider `CCOc1ccc(Br)cc1S(=O)(=O)Nc1ccc(S(=O)(=O)Nc2cc(C)on2)cc1`, for which the inhibition was 13.7%.
With `CN(C)c1ccc(CNC(=O)CN2C(=O)COc3ccc(S(=O)(=O)N4CCCC4)cc32)cc1`, the inhibition was 98.6% (active).
As for `O=C(Nc1cc(S(=O)(=O)N2CCCCC2)ccc1Cl)C1COc2ccccc2O1` (stereo not given), the figure is 0.363%; as for `Cc1ccc(C)c(-c2nnc(NC(=O)CS(=O)(=O)c3ccccc3)o2)c1`, 1.8%.
